# Shown is part of a subset that was picked to be rich in hits.
# Pf Dd2 inh – Plasmodium falciparum Dd2 growth inhibition; 120,000 compounds, 4.3% hits; Potency, µM (titrated, usually from 28.9 µM), most hits filed as inhibitors; AID 1347417; P. falciparum Dd2 growth, SYBR Green, 72 h; active = well fitted inhibition curve with a large enough effect; note: nearly all actives have a fitted effect of over 65% in size
#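 Infected erythrocytes (Dd2, 0.3% parasitemia, 2.5% hematocrit final) are added to compound in RPMI-1640/Albumax II medium, grown 72 h at 37C in low oxygen, then lysed with saponin/Triton-X containing SYBR Green and read by fluorescence.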
# Hits are given with their value; – = inactive; ! = a repeat was not active.
SMILES,Pf Dd2 inh
CC(=O)c1cccc(NC(=O)O[C@@H]2CO[C@H]3[C@@H]2OC[C@@H]3Nc2nccc(C3CCCC3)n2)c1,–
Fc1ccc(C2Cn3nnc(-c4nc(-c5cccnc5)no4)c3CO2)cc1 (stereo not given),–
CCOc1ccc(-c2cn3c(n2)sc2cc(C(=O)N4CCCC(C)C4)ccc23)cc1 (stereo not given),7.1µM
O=C1CCN(C(=O)C2CCN(C(=O)Cc3cccc(F)c3)CC2)CCCCCCN1,–
COc1ccc(CNC(=O)[C@H]2O[C@H](CCN3CCN(c4ccccc4OC)CC3)CC[C@@H]2O)cc1,–
COCCCN1CC2(CCN(CC(=O)N3CCNCC3)CC2)CC1=O,–
CN(CC1(CO)CCOCC1)C(=O)c1cc(COc2ccccc2)[nH]n1,–
COc1cccc(NC(=O)c2ccc3c(c2)C(O)CCCCCN3C)c1 (stereo not given),–
O[C@@H]1C[C@@H](c2nc(-c3ccncc3)no2)N(Cc2ccccc2)C1,–
O[C@@H]1C[C@@H](c2nc(-c3ccc(OC(F)(F)F)cc3)no2)N(C2CCOCC2)C1,–
C=CCCC(CN1CCCC1)Oc1ccc(C(=O)N2CCOCC2)cn1 (stereo not given),6.3µM
COc1cccc(CN2Cc3c(CN(C)Cc4ccccc4)nnn3CCC2=O)c1,10µM
CCCCN(C)C(=O)c1cccc2c1CCN2C(=O)Nc1ccc(OC)cc1,14µM
Cc1ccc(-c2nc3ccc(Cl)cn3c2Nc2ccccc2C)s1,–
COc1cccc(CC(=O)Nc2ccc3c(c2)CN(Cc2ccccc2Cl)C(=O)C(C)O3)c1 (stereo not given),–
Cc1ccc(-n2nc3n(c2=O)CCN(C(=O)Cc2cccc(Cl)c2)C3)cc1,–
Cc1ccccc1Nc1cnc2ccc(-c3cccc(CO)c3)nn12,2.5µM
O=C(c1ccc(Cl)nc1)N1CCC2(C1)C(=O)N(CCc1ccccc1)c1ccccc12 (stereo not given),13µM!
CCOc1ccc(-c2cc3nc(C4CCN(C(=O)OC(C)(C)C)CC4)c(C(=O)Nc4ccc(C)cc4C)cn3n2)cc1,8.9µM
O=C(NCC1(COc2cnccn2)C[C@@H](O)[C@@H](O)C1)C1CC1 (stereo not given in full),–
CCc1ccc2c(c1)c(=O)c(S(=O)(=O)c1ccc(F)cc1)cn2CC(=O)Nc1ccccc1OC,–
CC(=O)N1CCC(N2CC[C@@H](CO)N(C)c3nc(C)ccc3C2)CC1,–
Cc1ccc(-c2nc3c(c(SCC(=O)N4CCCCC4)n2)Cc2cc(C)ccc2O3)cc1,–
Cc1c(C(=O)N2CCC3(CC2)Nc2ccccc2NC3=O)cnc2ccnn12,–
CCN1CCC(c2nc3ccc(F)cc3c(=O)[nH]2)CC1,–
SMILES,Pf Dd2 inh
COc1ccc(-c2nc(-c3nnn4c3COC(c3ccccc3Cl)C4)no2)cc1F (stereo not given),–
CC(C)=CCn1c(-c2cc(C)oc2C)cn2cc(C(=O)N[C@@H](C)C(N)=O)nc2c1=O,–
CN(CC1(CO)CCC1)C(=O)c1cc(COc2ccccc2F)[nH]n1,–
Cc1noc(-c2ccn3c(CNC(=O)c4cccc(Cl)c4)nnc3c2)n1,–
CC(C)OCc1cc(CN2CCN(c3cccc(C(F)(F)F)c3)CC2)c(O)c2ncccc12,1.4µM
CO[C@H]1C(=O)N(C(C)C)[C@H]1C1CCN(Cc2cccc(F)c2)CC1,–
O=C(NCc1cccs1)c1csc(N2CCN(c3ccc(F)cc3)CC2)n1,–
Cc1ccc(OCC(=O)c2ccc3c(c2)N(CC(=O)NC2CCCCC2)C(=O)CO3)c(Cl)c1,–
COCCNC(=O)[C@@H]1C[C@H](Oc2ccccc2)CN1C(=O)c1cccc(C)c1,–
O=C(Cn1cc(SCc2ccccc2F)c2ccccc21)N1CCCC1,–
CCO[C@H]1CN(C(=O)Cc2c(C)[nH]c3c(F)cccc23)C[C@@H]1O,–
O=C(Nc1ccccc1F)N1CC2CCC(C1)N2CC1CCCC1,–
O=C(NCCN1CCOC1=O)c1cn(CCC2CCCCN2)nn1 (stereo not given),–
O=C(c1cccc(OC2CN(C3CCCCCC3)C2)c1)N1CCOCC1,–
CC(=O)N[C@H]1CCN(CCC(=O)Nc2ccc(F)c(Cl)c2)C1,–
Cc1ccc(C(=O)N2CCC(CCC(=O)NC3CCCCCC3)CC2)cc1,–
CCc1cn(C[C@H](NCC(C)(C)C)C(=O)O)c(=O)[nH]c1=O,–
COc1ccc(/C=C/C(=O)Nc2nc3n(n2)C(c2ccccc2)C=C(c2ccc(Cl)cc2)N3)cc1 (stereo not given),5.01µM
CCC(CC)NC(=O)[C@@H]1COCC(=O)N1Cc1ccc(OC)cc1OC,–
Cc1ccccc1Cn1c(CCCNC(=O)C2CCCCC2)nc2ccccc21,–
Cc1noc(C)c1C(=O)N1Cc2ccccc2CC2(CCCN(CC3CCNCC3)C2)C1 (stereo not given),–
